ADAM10 inh = ADAM10 inhibition, QFRET primary screen. O14672. recombinant ADAM10, EDANS/DABCYL FRET peptide cleavage, 3 h. inhibition, % at 7 µM. 370,000 tested, 0.62% active. AID 720582;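 active = inhibition above a per-campaign cutoff equal to the mean of compounds falling between control-based bounds plus 3 SD, cut at about 20% in these data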
PLC-gamma1 inh = inhibitors of human phospholipase C gamma1; purified PLC-gamma1, fluorogenic substrate, fluorescence; inhibition, % at 12.2 µM; AID 720700; P19174; 370,000 tested, 0.84% active; in the data active = inhibition above about 9.5%
PLC-beta3 inh = inhibitors of human phospholipase C beta3. Purified PLC-beta3, fluorogenic substrate, fluorescence. inhibition, % at 12.2 µM. 370,000 tested, 0.18% active; in the data active = inhibition above about 11%
ADAM17 inh = inhibits human ADAM17 | P78536 | inhibition, % at 6.95 µM | 370,000 tested, 0.83% active | recombinant ADAM17, EDANS/DABCYL FRET peptide cleavage;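 active = inhibition above the mean of compounds lying between control limits plus 3 SD, set per campaign, cut at about 8.5% in these data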
sPLA2-III inh = Blocks human group III sPLA2 activity; Q9NZ20; QFRET BODIPY PC-A2 liposome hydrolysis, fluorescence; inhibition, % at 12.2 µM; 370,000 tested, 0.56% active; AID 743126;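 active = inhibition above mean plus 3 SD of compounds lying within the high and low control bounds, cut at about 19% in these data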
proKLK7 act = activators of human kallikrein-7 zymogen; purified proKLK7, EDANS-DABCYL substrate fluorescence; 100% is mature enzyme control, 0% vehicle; activation, % at 7 µM; 370,000 tested, 0.9% active; AID 652039;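 active = activation above the mean of all tested compounds plus 3 SD, computed per campaign excluding outliers beyond control limits, cut at about 13% in these data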
Target sequence (P49862 whole entry, looked up): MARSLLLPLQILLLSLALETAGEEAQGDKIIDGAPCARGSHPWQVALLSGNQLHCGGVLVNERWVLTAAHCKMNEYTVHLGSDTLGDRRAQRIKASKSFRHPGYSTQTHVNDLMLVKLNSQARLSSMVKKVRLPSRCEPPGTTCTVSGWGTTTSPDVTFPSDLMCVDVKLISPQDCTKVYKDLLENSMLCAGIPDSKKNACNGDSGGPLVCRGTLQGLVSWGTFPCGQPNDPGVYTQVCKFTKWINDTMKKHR
ADAM10 confirm = confirmation of inhibitors of human ADAM10. shares compounds with ADAM10 inh. ADAM10 QFRET peptide cleavage, EDANS fluorescence. inhibition, % at 6.95 µM. 2,100 tested, 1% active. AID 743208;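 active = inhibition above about 20% chosen separately for each screening run, limit read from the data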
ADAM17 ctr = inhibits human ADAM17 in ADAM10 exosite counter-screen; shares compounds with ADAM10 inh; ADAM17 QFRET peptide cleavage, EDANS fluorescence; inhibition, % at 6.95 µM; 2,100 tested, 0.5% active; AID 743214;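 active = mean triplicate inhibition above the solvent-only control wells' mean plus 3 SD, cut at about 12% in these data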
Large screens that a line does not name were inactive (follow-up assays come after a bar, where shown). Hits are enriched below; roughly 3.4% of the tested compounds scored in any of these assays.

COc1ccc(/C=N/Nc2cc(N3CCCC3)nc(N3CCCC3)n2)cc1	ADAM10 inh 65 | ADAM10 confirm inactive | ADAM17 ctr inactive
CC1Cc2ccccc2N1C(=O)c1ccc(N2CCCC2)c([N+](=O)[O-])c1 (stereo unspecified)	ADAM10 inh 24 | ADAM10 confirm inactive | ADAM17 ctr inactive
C=CCC[C@H](Cc1ccc(F)cc1)C(=O)OC[C@@H](Cc1c[nH]c2ccccc12)NC(=O)[C@H](CC=C)CC(=O)NCCO	ADAM10 inh 21 | ADAM10 confirm inactive | ADAM17 ctr inactive
COc1ccc(-c2cc3ccc(OCC(C)=O)cc3oc2=O)cc1OC	none
COc1ccccc1NC(=O)C1=C(C)Nc2nc(-c3ccccc3)nn2C1c1ccccn1 (stereo unspecified)	ADAM10 inh 67 | ADAM10 confirm inactive | ADAM17 ctr inactive
Cc1ccc(Cn2cc(CN3[C@H](c4ccccc4)COc4cc(Br)ccc4S3(=O)=O)nn2)cc1	ADAM10 inh 20.6 | ADAM10 confirm inactive | ADAM17 ctr inactive
Cc1ccc(Cl)cc1N1CCN(C(=O)c2ccc(CS(=O)Cc3ccc(Cl)cc3)o2)CC1 (stereo unspecified)	ADAM10 inh 23.1 | ADAM10 confirm inactive | ADAM17 ctr inactive
CCOc1cc(C)c(-c2onc(C(F)(F)F)c2-c2csc(C)n2)c(O)c1	ADAM10 inh 21.5 | ADAM10 confirm inactive | ADAM17 ctr inactive
COc1ccc(NC(=O)CC2C(=O)N(CCc3ccccc3)C(=S)N2Cc2cccnc2)cc1 (stereo unspecified)	ADAM10 inh 22 | ADAM10 confirm inactive | ADAM17 ctr inactive
CCOCCCn1c(SCC(=O)NC2CCCCC2)nc2ccccc2c1=O	none
CCOC(=O)c1c[nH]c2ccc3ccccc3c2c1=O	none
CC(C)Cc1ccc(C(C)C(=O)Nc2ccc(O)cc2)cc1 (stereo unspecified)	ADAM10 inh 20.6 | ADAM10 confirm inactive | ADAM17 ctr inactive
C/C(CC(=O)Nc1ccc([N+](=O)[O-])cc1)=N/NC(=O)C1CC12CCC2 (stereo unspecified)	ADAM10 inh 20 | ADAM10 confirm inactive | ADAM17 ctr inactive
CC(O)(c1cccc(F)c1)c1nc(-c2cc3ccccc3o2)cs1 (stereo unspecified)	ADAM10 inh 22.0 | ADAM10 confirm inactive | ADAM17 ctr inactive
COc1cccc(CNC(=S)Nc2ccc3c(c2)c(=O)n(C)n3Cc2ccc(F)cc2)c1	none
C=CCN1[C@@H](C)[C@@H](c2ccccc2)Oc2c(Cl)cccc2S1(=O)=O	none
O=C(CCc1ccccc1)N[C@H]1[C@H](OC(=O)c2ccco2)CCC[C@@]12C(=O)N(Cc1ccccc1)c1ccccc12	ADAM10 inh 21 | ADAM10 confirm inactive | ADAM17 ctr inactive
CCOC(=O)C1=C(N)N(c2cc(S(=O)(=O)N3CCOCC3)ccc2Cl)C(=O)C1	none
CC(C)c1ccc(CC(=O)N2CCC2(C)C(=O)NCc2cccc3ccccc23)cc1 (stereo unspecified)	none
CC1CCN(C2(O)C(=O)Nc3ccc(Cl)cc32)CC1 (stereo unspecified)	none
C[C@@H]1CN([C@@H](C)CO)C(=O)CCCn2cc(nn2)CO[C@H]1CN(C)C(=O)Nc1ccc(-c2cccs2)cc1	none
Cc1cc(C)c(NC(=O)COC(=O)CSc2ccc(Br)cc2C)c(C)c1	none
CCCNS(=O)(=O)c1ccc(CCC(=O)Nc2cc(Cl)ccc2Oc2ccccc2)cc1	ADAM10 inh 21 | ADAM10 confirm inactive | ADAM17 ctr inactive
COC(=O)C(Cc1cnc(Cl)s1)(C(=O)OC)c1ccc(C(F)(F)F)cc1[N+](=O)[O-]	ADAM10 inh 20 | ADAM10 confirm inactive | ADAM17 ctr inactive
CN(c1ccccc1)S(=O)(=O)c1cccc(C(=O)NC2CCCC2)c1	none
COc1ccc(C(Nc2cc(C)ccn2)c2ccc3ccc(C)nc3c2O)cc1 (stereo unspecified)	ADAM10 inh 23 | ADAM10 confirm 20 | ADAM17 ctr inactive
C=CCC[C@@H](Cc1ccc(F)cc1)C(=O)OC[C@H]1CCCN1C(=O)[C@@H](CC=C)CC(=O)N[C@H](CO)Cc1ccccc1	ADAM10 inh 21 | ADAM10 confirm inactive | ADAM17 ctr inactive
Cc1ccc2nc(C3CCN(S(=O)(=O)c4ccc5ccccc5c4)CC3)[nH]c2c1	ADAM10 inh 26 | ADAM10 confirm inactive | ADAM17 ctr inactive
CN(C)c1cccc2c(S(=O)(=O)NC(=O)[C@H]3O[C@@H](n4ccc(=O)[nH]c4=O)[C@H](O)[C@@H]3O)cccc12	none
Cc1cccc(NS(=O)(=O)c2ccc(-n3cccn3)cc2)c1C	none
Cc1ccc(NC(=O)Nc2ccc3c(c2)[C@]2(CC(=O)N(CC(C)C)C2c2ccccc2)C(=O)N3C)cc1Cl (stereo partly specified)	ADAM10 inh 21.7, ADAM17 inh 9.5 | ADAM10 confirm inactive | ADAM17 ctr inactive
CCc1nc2ccc(C(=O)NCCc3c[nH]c4ccccc34)cn2c1N(C)CCCc1ccccc1	none
O=S(=O)(Nc1ccc2c(c1)OCCO2)c1ccc(Br)s1	ADAM10 inh 21.1 | ADAM10 confirm inactive | ADAM17 ctr inactive
OC(COc1ccc2c(c1)CCC2)CN1CCN(c2ccccc2F)CC1 (stereo unspecified)	ADAM10 inh 20 | ADAM10 confirm inactive | ADAM17 ctr inactive
CCCn1nc2cc(C(=O)NCc3ccc4c(c3)OCO4)ccc2c1OCC	none
COc1ccc(C(=O)COc2ccc3ccc(=O)oc3c2)cc1	none
CCOC(=O)C1=CN(Cc2cccc(F)c2)S(=O)(=O)NC1c1ccccc1 (stereo unspecified)	none
CN(C)c1ccc(NS(=O)(=O)c2ccc(-c3csnn3)cc2)cc1	ADAM10 inh 25.0 | ADAM10 confirm inactive | ADAM17 ctr inactive
CC(O)(c1cccc(F)c1)c1nc(-c2csc3ccccc23)cs1 (stereo unspecified)	ADAM10 inh 22.8 | ADAM10 confirm inactive | ADAM17 ctr inactive

Bioassay records from PubChem.
